For 29 molecules, residual activity results are on record in ChEMBL document CHEMBL2218924, “A broad activity screen in support of a chemogenomic map for kinase signalling research and drug discovery” (Biochem J, 2013).

The target in one experiment is Ribosomal protein S6 kinase alpha-5 (Homo sapiens) (UniProt O75582). Particulars: at 10 µM.
Ribosomal protein S6 kinase alpha-5 (Homo sapiens), sequence (O75582 whole entry, looked up): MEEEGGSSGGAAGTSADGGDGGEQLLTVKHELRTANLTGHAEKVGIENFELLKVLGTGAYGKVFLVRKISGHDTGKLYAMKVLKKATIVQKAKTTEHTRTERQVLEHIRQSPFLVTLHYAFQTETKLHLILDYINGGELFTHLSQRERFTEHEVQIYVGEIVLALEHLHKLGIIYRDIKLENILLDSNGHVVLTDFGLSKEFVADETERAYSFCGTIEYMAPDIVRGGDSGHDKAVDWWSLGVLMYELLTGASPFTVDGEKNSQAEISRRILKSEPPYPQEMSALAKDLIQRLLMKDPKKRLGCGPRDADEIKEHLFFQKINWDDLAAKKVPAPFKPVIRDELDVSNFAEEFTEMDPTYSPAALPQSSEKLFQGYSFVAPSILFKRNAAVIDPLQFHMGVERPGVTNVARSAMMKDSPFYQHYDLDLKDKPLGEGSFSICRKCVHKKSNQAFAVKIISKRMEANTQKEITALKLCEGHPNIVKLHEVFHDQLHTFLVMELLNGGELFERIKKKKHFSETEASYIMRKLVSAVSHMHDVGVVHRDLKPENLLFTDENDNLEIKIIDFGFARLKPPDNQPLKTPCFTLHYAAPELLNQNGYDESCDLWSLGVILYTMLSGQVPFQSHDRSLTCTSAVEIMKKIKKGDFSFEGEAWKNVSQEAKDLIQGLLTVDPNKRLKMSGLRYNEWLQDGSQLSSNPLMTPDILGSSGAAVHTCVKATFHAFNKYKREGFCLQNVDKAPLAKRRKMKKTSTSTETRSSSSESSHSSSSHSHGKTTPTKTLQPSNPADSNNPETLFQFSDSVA
For `Cn1c2ccccc2c2c3c(c4c5ccccc5n(CCC#N)c4c21)CNC3=O`, the residual activity (usually the signal under treatment as a percentage of the control signal) turned out to be 2%.

As for `COc1ccc(COc2ccc(Cc3cnc(N)nc3N)cc2OC)cc1`, the residual activity is 109%.

For `O=C1Cc2c([nH]c3ccc([N+](=O)[O-])cc23)-c2ccccc2N1`, the residual activity worked out at 107%.

Take `O=c1cc(N2CCOCC2)oc2c1ccc1ccccc12`: the residual activity amounted to 103%.

As for `N#C/C(=C\c1ccc(O)c(O)c1)C(=O)NCc1ccccc1`, the residual activity was 57%.

In the case of `c1ccc(-c2cnc(Nc3ccc(OCCN4CCCC4)cc3)s2)cc1`, the residual activity is 106%.

On to `Nc1ncnc2c1c(-c1ccc(Oc3ccccc3)cc1)cn2C1CCCC1`, for which the residual activity came to 67%.

As for `NCCNc1ncc(C(N)=O)c(Nc2cccc(C(F)(F)F)c2)n1`, the residual activity came to 77%.

Turning to `O=C(O)/C=C/c1cc(Br)c(Br)c(Br)c1Br`, the residual activity was found to be 102%.

Take `CC(C)(C)n1nc(Cc2cccc3ccccc23)c2c(N)ncnc21`: the residual activity is 93%.

Consider `O=C(CCCc1ccc(-c2ccccc2F)cc1)Nc1ccc(O)cc1`, for which the residual activity was 104%.

Consider `CCN(CC)CCNC(=O)c1c(C)[nH]c(/C=C2\C(=O)Nc3ccc(Cl)cc32)c1C`, for which the residual activity worked out at 31%.

As for `CC(C)[C@H](CO)Nc1nc(Nc2cc(N)cc(Cl)c2)c2ncn(C(C)C)c2n1`, the residual activity was determined as 76%.

For `COc1cc2nccc(Oc3ccc(NC(=S)NC(=O)c4ccccc4C)cc3)c2cc1OC`, the residual activity came out at 102%.

As for `N#C/C(=C1/Nc2ccccc2S1)c1ccnc(NCCc2cccnc2)n1`, the residual activity worked out at 68%.

Regarding `O=c1cc(N2CCNCC2)oc2c(-c3ccccc3)cccc12`, the residual activity stood at 94%.

Take `O=C1NC(=O)c2c1c1c3ccccc3[nH]c1n1cncc21`: the residual activity is 48%.

In the case of `Nc1n[nH]c2nc3ccccc3nc12`, the residual activity was 86%.

Consider `NC(=O)c1ccc(-c2nc(-c3ccc4c(c3)OCCO4)c(-c3ccccn3)[nH]2)cc1`, for which the residual activity came out at 124%.

As to `O=C(c1ccccc1)c1ccc(N2CCOCC2)cc1O`, the residual activity is 86%.

For another experiment, the target named is Ribosomal protein S6 kinase alpha-4 (Homo sapiens) (UniProt O75676). Particulars: at 1 µM.
Ribosomal protein S6 kinase alpha-4 (Homo sapiens), sequence (O75676 whole entry, looked up): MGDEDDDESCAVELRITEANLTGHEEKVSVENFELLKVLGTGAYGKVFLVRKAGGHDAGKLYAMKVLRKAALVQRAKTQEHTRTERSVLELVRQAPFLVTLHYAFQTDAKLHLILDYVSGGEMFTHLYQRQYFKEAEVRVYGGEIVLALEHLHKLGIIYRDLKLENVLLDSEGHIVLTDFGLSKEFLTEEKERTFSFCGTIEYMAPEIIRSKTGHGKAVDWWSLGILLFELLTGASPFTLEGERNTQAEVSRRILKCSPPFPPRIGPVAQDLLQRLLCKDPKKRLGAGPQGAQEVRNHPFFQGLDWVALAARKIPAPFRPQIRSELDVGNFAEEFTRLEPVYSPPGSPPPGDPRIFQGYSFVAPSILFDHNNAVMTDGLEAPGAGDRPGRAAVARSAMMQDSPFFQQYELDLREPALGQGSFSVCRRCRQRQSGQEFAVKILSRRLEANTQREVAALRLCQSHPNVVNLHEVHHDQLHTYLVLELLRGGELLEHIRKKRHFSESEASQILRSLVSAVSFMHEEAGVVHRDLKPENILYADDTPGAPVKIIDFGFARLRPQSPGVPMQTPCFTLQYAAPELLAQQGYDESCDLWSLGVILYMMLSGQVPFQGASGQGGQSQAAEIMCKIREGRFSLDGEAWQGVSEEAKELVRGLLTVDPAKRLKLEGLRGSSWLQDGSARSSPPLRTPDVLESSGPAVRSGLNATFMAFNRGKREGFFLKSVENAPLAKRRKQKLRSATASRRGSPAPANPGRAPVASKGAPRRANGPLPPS
Consider `Cn1c2ccccc2c2c3c(c4c5ccccc5n(CCC#N)c4c21)CNC3=O`, for which the residual activity was 2%.

For `N#C/C(=C\c1ccc(O)c(O)c1)C(=O)NCc1ccccc1`, the residual activity came out at 86%.

Take `Nc1ncnc2c1c(-c1ccc(Oc3ccccc3)cc1)cn2C1CCCC1`: the residual activity came out at 83%.

In the case of `O=C(NC(NC(=S)Nc1ccc(F)c([N+](=O)[O-])c1)C(Cl)(Cl)Cl)C(c1ccccc1)c1ccccc1` (stereo unspecified), the residual activity turned out to be 95%.

As for `NCCNc1ncc(C(N)=O)c(Nc2cccc(C(F)(F)F)c2)n1`, the residual activity was 81%.

Regarding `O=C(O)/C=C/c1cc(Br)c(Br)c(Br)c1Br`, the residual activity is 102%.

With `CC(C)(C)n1nc(Cc2cccc3ccccc23)c2c(N)ncnc21`, the residual activity turned out to be 95%.

As to `O=C(CCCc1ccc(-c2ccccc2F)cc1)Nc1ccc(O)cc1`, the residual activity amounted to 110%.

Take `CSc1nc(-c2ccc(F)cc2)c(-c2ccnc(NC(C)c3ccccc3)c2)[nH]1` (stereo unspecified): the residual activity came to 100%.

For `CCN(CC)CCNC(=O)c1c(C)[nH]c(/C=C2\C(=O)Nc3ccc(Cl)cc32)c1C`, the residual activity was 42%.

As to `O=C1Nc2ccc(Cl)cc2/C1=C/c1cc(Cl)c(O)c(Cl)c1`, the residual activity came to 84%.

Take `COc1cc2nccc(Oc3ccc(NC(=S)NC(=O)c4ccccc4C)cc3)c2cc1OC`: the residual activity amounted to 87%.

As to `CC(C)(C)c1nc2c3ccc(F)cc3c3c(=O)[nH]ccc3c2[nH]1`, the residual activity turned out to be 36%.

As to `O=C1Cc2c([nH]c3ccc(Br)cc23)-c2ccccc2N1`, the residual activity was 82%.

Regarding `Fc1ccc(-c2nc3n(c2-c2ccncc2)CCS3)cc1`, the residual activity stood at 95%.

`O=c1cc(N2CCNCC2)oc2c(-c3ccccc3)cccc12`: the residual activity came to 93%.

As to `O=C1NC(=O)c2c1c1c3ccccc3[nH]c1n1cncc21`, the residual activity amounted to 53%.

For `NC(=O)Nc1sc(-c2ccc(F)cc2)cc1C(N)=O`, the residual activity was 85%.

With `O=C(c1ccccc1)c1ccc(N2CCOCC2)cc1O`, the residual activity stood at 88%.

The target is the same in the next experiment. The settings on record: at 10 µM.
Take `Cn1c2ccccc2c2c3c(c4c5ccccc5n(CCC#N)c4c21)CNC3=O`: the residual activity worked out at 5%.

On to `Nc1ncnc2c1cnn2-c1ccccc1`, for which the residual activity was found to be 86%.

Turning to `O=c1cc(N2CCOCC2)oc2c1ccc1ccccc12`, the residual activity was 105%.

Consider `N#C/C(=C\c1ccc(O)c(O)c1)C(=O)NCc1ccccc1`, for which the residual activity was 74%.

`Nc1ncnc2c1c(-c1ccc(Oc3ccccc3)cc1)cn2C1CCCC1`: the residual activity worked out at 59%.

As to `O=C(NC(NC(=S)Nc1ccc(F)c([N+](=O)[O-])c1)C(Cl)(Cl)Cl)C(c1ccccc1)c1ccccc1` (stereo unspecified), the residual activity turned out to be 94%.

Regarding `NCCNc1ncc(C(N)=O)c(Nc2cccc(C(F)(F)F)c2)n1`, the residual activity was found to be 81%.

`O=C(O)/C=C/c1cc(Br)c(Br)c(Br)c1Br`: the residual activity turned out to be 64%.

Turning to `O=C(CCCc1ccc(-c2ccccc2F)cc1)Nc1ccc(O)cc1`, the residual activity worked out at 100%.

Turning to `CSc1nc(-c2ccc(F)cc2)c(-c2ccnc(NC(C)c3ccccc3)c2)[nH]1` (stereo unspecified), the residual activity came out at 84%.

For the molecule `CCN(CC)CCNC(=O)c1c(C)[nH]c(/C=C2\C(=O)Nc3ccc(Cl)cc32)c1C`, the residual activity is 15%.

Turning to `CC(C)[C@H](CO)Nc1nc(Nc2cc(N)cc(Cl)c2)c2ncn(C(C)C)c2n1`, the residual activity was found to be 51%.

On to `O=C1Nc2ccc(Cl)cc2/C1=C/c1cc(Cl)c(O)c(Cl)c1`, for which the residual activity is 51%.

Take `COc1cc2nccc(Oc3ccc(NC(=S)NC(=O)c4ccccc4C)cc3)c2cc1OC`: the residual activity is 93%.

For the molecule `CC(C)(C)c1nc2c3ccc(F)cc3c3c(=O)[nH]ccc3c2[nH]1`, the residual activity was 44%.

In the case of `O=C1Cc2c([nH]c3ccc(Br)cc23)-c2ccccc2N1`, the residual activity stood at 63%.

In the case of `N#Cc1c(NC(=O)c2cccc3ccccc23)sc2c1CCCC2`, the residual activity amounted to 99%.

With `Fc1ccc(-c2nc3n(c2-c2ccncc2)CCS3)cc1`, the residual activity was 85%.

As for `O=c1cc(N2CCNCC2)oc2c(-c3ccccc3)cccc12`, the residual activity stood at 103%.

In the case of `O=C1NC(=O)c2c1c1c3ccccc3[nH]c1n1cncc21`, the residual activity came out at 29%.

Take `NC(=O)Nc1sc(-c2ccc(F)cc2)cc1C(N)=O`: the residual activity worked out at 46%.

In the case of `O=C(c1ccccc1)c1ccc(N2CCOCC2)cc1O`, the residual activity is 100%.
